The supplement of paper PMC6555819

How the values were obtained:
Experiment in all cases: PBM binding z-score (relative to random genomic background probes); higher = stronger binding; sequences stand for … in GC…GCGATTGACAGCGTAGAATGAAGG
[1] = test system: FXR:RXRa (NR concentration 270 nM, RXRa partner concentration 90 nM)
Outline: (§1)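 Regression normalization was applied to scanned fluorescence from custom Agilent 4×180K protein-binding microarrays. Before scanning, arrays were incubated 1 h with ligand-free nuclear receptor dimers, and binding was detected with antibodies against each partner (one per run). Binding z-scores use the random background probes as reference.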

[2] = test system: LXRa:RXRa (NR concentration 270 nM, RXRa partner concentration 90 nM)
Outline: as §1

[3] = test system: LXRa homodimer (NR concentration 270 nM)
Outline: as §1

[4] = test system: LXRb:RXRa (NR concentration 270 nM, RXRa partner concentration 90 nM)
Outline: as §1

[5] = test system: LXRb homodimer (NR concentration 270 nM)
Outline: as §1

[6] = test system: PPARa:RXRa (NR concentration 270 nM, RXRa partner concentration 90 nM)
Outline: as §1

[7] = test system: PPARg:RXRa (NR concentration 180 nM, RXRa partner concentration 90 nM)
Outline: as §1

[8] = test system: PPARg:RXRa 270nM:90nM, anti-RXR (NR concentration 270 nM, RXRa partner concentration 90 nM)
Outline: as §1

[9] = test system: PPARg:RXRa 30nM:10nM, anti-RXR (NR concentration 30 nM, RXRa partner concentration 10 nM)
Outline: as §1

[10] = test system: PPARg:RXRa 90nM:30nM, anti-RXR (NR concentration 90 nM, RXRa partner concentration 30 nM)
Outline: as §1

[11] = test system: PPARg:RXRa DBDmut IVT, anti-RXR (DBD mutation: RXRa K156A/R161A, NR concentration 270 nM, RXRa partner concentration 90 nM)
Outline: as §1

[12] = test system: PPARg:RXRa IVT, anti-PPARg (NR concentration 270 nM, RXRa partner concentration 90 nM)
Outline: as §1

[13] = test system: PPARg DBDmut:RXRa IVT, anti-PPARg (DBD mutation: PPARg1 K132A/R137A, NR concentration 270 nM, RXRa partner concentration 90 nM)
Outline: as §1

[14] = test system: PPARg DBDmut IVT, anti-PPARg (DBD mutation: PPARg1 K132A/R137A, NR concentration 270 nM)
Outline: as §1

[15] = test system: PPARg homodimer (NR concentration 180 nM)
Outline: as §1

[16] = test system: PXR:RXRa (NR concentration 270 nM, RXRa partner concentration 90 nM)
Outline: as §1

[17] = test system: PXR homodimer (NR concentration 270 nM)
Outline: as §1

[18] = test system: RARa:RXR (NR concentration 270 nM, RXRa partner concentration 90 nM)
Outline: as §1

[19] = test system: RARa homodimer (NR concentration 270 nM)
Outline: as §1

[20] = test system: RARb:RXRa (NR concentration 270 nM, RXRa partner concentration 90 nM)
Outline: as §1

| Sequence | PBM binding z-score [1] | PBM binding z-score [2] | PBM binding z-score [3] | PBM binding z-score [4] | PBM binding z-score [5] | PBM binding z-score [6] | PBM binding z-score [7] | PBM binding z-score [8] | PBM binding z-score [9] | PBM binding z-score [10] | PBM binding z-score [11] | PBM binding z-score [12] | PBM binding z-score [13] | PBM binding z-score [14] | PBM binding z-score [15] | PBM binding z-score [16] | PBM binding z-score [17] | PBM binding z-score [18] | PBM binding z-score [19] | PBM binding z-score [20] |
| --- | --- | --- | --- | --- | --- | --- | --- | --- | --- | --- | --- | --- | --- | --- | --- | --- | --- | --- | --- | --- |
| GCTGCCAGGTCAACTGATGGTCAGCTAAAGCTCG | 4.84 | 3.82 | 0.113 | 2.73 | 0.00556 | 4.4 | 2.42 | 3.09 | 0.281 | 1.61 | 2.71 | 2.73 | 0.45 | -0.276 | 4.33 | 2.76 | -0.337 | 4.22 | -0.0772 | 4.46 |
| AGAATGAGGTTAAGATCAGGAAAACAGAATACAT | 2.16 | 1.98 | -0.0642 | 1.77 | -0.122 | 3.76 | 2.48 | 2.46 | 1.03 | 1.72 | 2.5 | 2.67 | 1.33 | 0.813 | 0.0242 | 1.08 | 0.189 | 1.93 | 0.732 | 1.9 |
| ATCGAAAGGTCGACGAAGTGAGTATACACCGTTT | 3.64 | 2.87 | -0.00377 | 2.49 | 0.429 | 3.98 | 2.23 | 2.51 | 0.7 | 1.46 | 0.569 | 1.5 | 1.34 | 0.821 | 1.08 | 2.28 | -0.00563 | 2.81 | -0.0339 | 3.71 |
| TGAATGAGGTTAAAGATAAGGGAACGTGGCGTCG | 2.65 | 2.28 | 0.104 | 1.5 | 0.393 | 3.54 | 2.88 | 3.98 | 1.97 | 3.5 | 2.35 | 2.62 | 1.71 | 0.597 | 0.427 | 1.37 | 0.106 | 2.09 | -0.181 | 2.04 |
| CCTCGGAAGACAACAGGAGGTCAGAGCTGCCAGA | 0.802 | 1.66 | 1.65 | 1.31 | -0.201 | 1.62 | 0.36 | 0.247 | -0.599 | -0.387 | -0.389 | -0.416 | -0.399 | -1.87 | 1.38 | 1.62 | 0.458 | 2.01 | 0.559 | 1.81 |
| CCGACTGGGGCATAAGGTTACCAGAAGCCAGCCC | 0.432 | 1.72 | -0.288 | 0.864 | -1.26 | 2 | 2.27 | 3.48 | 1.75 | 2.93 | 3.11 | 3.13 | -1.29 | -1.2 | 0.743 | 0.265 | -0.64 | 1.84 | -0.798 | 1.78 |
| CCAAGCAGGCCAATCTGGGTCACTCAAGGCTTGA | 0.754 | 1.79 | -0.345 | 0.979 | -1.19 | 3.45 | 2.46 | 2.55 | 0.227 | 1.63 | 4.53 | 4.91 | 0.213 | -1.24 | 0.382 | 1.26 | -0.284 | 1.71 | -1.17 | 1.62 |
